Measured values reported in PubChem BioAssay (NCATS).
Inconclusive results are not listed. Active and inactive are the calls of the source. The call rests on the fitted dose curve; in most records, active means well fitted curve in the direction sought with a large enough effect; inconclusive means small, poorly fitted or top-dose-only effect, or another doubt; inactive means no such curve, though single readings can be large; an effect the other way counts as inactive or inconclusive.

Columns and labels:
MCC-13 = experiment: qHTS assay to identify novel small-molecules to repurpose for Merkel cell carcinoma treatment (AID 1296009); settings: MCC and control cell lines, CellTiter-Glo viability, 72 h; series mostly up to 46 µM; further: nearly all actives have a fitted effect of over 60% in size
How it was run: (§1)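 Cell viability, measured as CellTiter-Glo luminescence, was normalized between DMSO and no-cell wells. The cells had been exposed to 8- or 11-point compound dilutions for 72 hr at 37 degree celsius.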

MCC-26 = experiment: as above; settings: MCC and control cell lines, CellTiter-Glo viability, 72 h; series mostly up to 46 µM
How it was run: as §1

MKL-1 = experiment: as above; settings: MCC and control cell lines, CellTiter-Glo viability, 72 h; series mostly up to 46 µM
How it was run: as §1

MKL-2 = experiment: as above; settings: MCC and control cell lines, CellTiter-Glo viability, 72 h; series mostly up to 46 µM
How it was run: as §1

NIH3T3 = experiment: as above; settings: MCC and control cell lines, CellTiter-Glo viability, 72 h; at 44.8 µM (top of the series) unless noted
How it was run: as §1

UISO = experiment: as above; settings: MCC and control cell lines, CellTiter-Glo viability, 72 h; series mostly up to 46 µM
How it was run: as §1

WaGa = experiment: as above; settings: MCC and control cell lines, CellTiter-Glo viability, 72 h; series mostly up to 46 µM
How it was run: as §1

C33A = experiment: Primary qHTS to identify gynecologic anti-cancer compounds using libraries of approved drugs and bioactive compounds (AID 1345084); settings: Gynecologic cancer cell panel viability, ATPlite luminescence, 48 h; series mostly up to 57.5 µM; further: nearly all actives have a fitted effect of over 55% in size
How it was run: (§2)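 Five-concentration response, 48 h; readout is ATP-driven luciferase luminescence.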

CAOV3 = experiment: as above; settings: Gynecologic cancer cell panel viability, ATPlite luminescence, 48 h; series mostly up to 57.5 µM
How it was run: as §2

CASKI = experiment: as above; settings: Gynecologic cancer cell panel viability, ATPlite luminescence, 48 h; series mostly up to 57.5 µM
How it was run: as §2

Es-2 = experiment: as above; settings: Gynecologic cancer cell panel viability, ATPlite luminescence, 48 h; series mostly up to 57.5 µM
How it was run: as §2

HeLa = experiment: as above; settings: Gynecologic cancer cell panel viability, ATPlite luminescence, 48 h; series mostly up to 57.5 µM
How it was run: as §2

Hek293T = experiment: as above; settings: Gynecologic cancer cell panel viability, ATPlite luminescence, 48 h, control line for the selectivity index; series mostly up to 57.5 µM
How it was run: as §2

JEG-3 = experiment: as above; settings: Gynecologic cancer cell panel viability, ATPlite luminescence, 48 h; series mostly up to 57.5 µM
How it was run: as §2

OV90 = experiment: as above; settings: Gynecologic cancer cell panel viability, ATPlite luminescence, 48 h; series mostly up to 57.5 µM
How it was run: as §2

PA-1 = experiment: as above; settings: Gynecologic cancer cell panel viability, ATPlite luminescence, 48 h; series mostly up to 57.5 µM
How it was run: as §2

SKOV3 = experiment: as above; settings: Gynecologic cancer cell panel viability, ATPlite luminescence, 48 h; series mostly up to 57.5 µM
How it was run: as §2

Tov-21-G = experiment: as above; settings: Gynecologic cancer cell panel viability, ATPlite luminescence, 48 h; series mostly up to 57.5 µM
How it was run: as §2

Tov112D = experiment: as above; settings: Gynecologic cancer cell panel viability, ATPlite luminescence, 48 h; series mostly up to 57.5 µM
How it was run: as §2

[1] = Drug repurposing screens with cells derived from glioblastoma tumor samples (AID 1345199); settings: GBM patient neurospheres viability, ATP luminescence, 48 h; further: nearly all actives have a fitted effect of over 40% in size; further: potency means the concentration at half of the fitted maximal effect
How it was run: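 Primary testing used CD133+ neurospheres from four GBM patients, seven concentrations, 48 h exposure and ATP-based viability; confirmation added three slower-growing patient lines.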

[2] = at 45.9 µM (top of the series), tumour line B
[3] = at 45.9 µM (top of the series), tumour line D
On the % scale 0 is the no-effect control and ±100 the full control effect.

C[C@@H]1CN(C2CCC(C#N)(c3ccc(F)cc3)CC2)CC[C@]1(C(=O)O)c1ccccc1 (stereo not given in full)
inactive: Potency (MCC-13) | Potency (MCC-26) | Potency (MKL-1) | Potency (MKL-2) | outcome (NIH3T3) | Potency (UISO) | Potency (WaGa) | Potency (C33A) | Potency (CAOV3) | Potency (CASKI) | Potency (Es-2) | Potency (HeLa) | Potency (Hek293T) | Potency (JEG-3) | Potency (OV90) | Potency (PA-1) | Potency (SKOV3) | Potency (Tov-21-G) | Potency (Tov112D) | activity, negative = cell killing ([1]; at 21.2 µM (top of the series), tumour line B) -8.19% | activity, negative = cell killing ([1]; at 21.2 µM (top of the series), tumour line D) -4.39%

NC(=O)OCCCc1ccccc1
inactive: Potency (MCC-13) | Potency (MCC-26) | Potency (MKL-1) | Potency (MKL-2) | outcome (NIH3T3) | Potency (UISO) | Potency (WaGa) | Potency (C33A) | Potency (CAOV3) | Potency (CASKI) | Potency (Es-2) | Potency (HeLa) | Potency (Hek293T) | Potency (JEG-3) | Potency (OV90) | Potency (PA-1) | Potency (SKOV3) | Potency (Tov-21-G) | Potency (Tov112D) | activity, negative = cell killing [1, 2] 0.315% | activity, negative = cell killing [1, 3] -23.1%

Sc1ccccc1Cl
inactive: Potency (MCC-13) | Potency (MCC-26) | Potency (MKL-1) | Potency (MKL-2) | Potency (UISO) | Potency (WaGa) | Potency (C33A) | Potency (CAOV3) | Potency (CASKI) | Potency (Es-2) | Potency (HeLa) | Potency (Hek293T) | Potency (JEG-3) | Potency (OV90) | Potency (PA-1) | Potency (SKOV3) | Potency (Tov-21-G) | Potency (Tov112D)

CCN(CC)CCOC(=O)C(C)(c1ccccc1)c1ccccc1
inactive: Potency (MCC-13) | Potency (MCC-26) | Potency (MKL-1) | Potency (MKL-2) | Potency (UISO) | Potency (WaGa) | Potency (C33A) | Potency (CAOV3) | Potency (CASKI) | Potency (Es-2) | Potency (HeLa) | Potency (Hek293T) | Potency (JEG-3) | Potency (OV90) | Potency (PA-1) | Potency (SKOV3) | Potency (Tov-21-G) | Potency (Tov112D) | activity, negative = cell killing [1, 2] -27.8%
active: Potency ([1]; tumour line A) 10 µM

CCOP(=S)(OCC)O/N=C(\C#N)c1ccccc1
inactive: Potency (MCC-13) | Potency (MCC-26) | Potency (MKL-1) | Potency (MKL-2) | outcome (NIH3T3) | Potency (UISO) | Potency (WaGa) | Potency (C33A) | Potency (CAOV3) | Potency (CASKI) | Potency (Es-2) | Potency (HeLa) | Potency (Hek293T) | Potency (JEG-3) | Potency (OV90) | Potency (PA-1) | Potency (SKOV3) | Potency (Tov-21-G) | Potency (Tov112D) | activity, negative = cell killing [1, 2] 9.02% | activity, negative = cell killing [1, 3] -6.28%

OC(O)C(Cl)(Cl)Cl
inactive: Potency (MCC-13) | Potency (MCC-26) | Potency (MKL-1) | Potency (MKL-2) | outcome (NIH3T3) | Potency (UISO) | Potency (WaGa) | Potency (C33A) | Potency (CASKI) | Potency (Es-2) | Potency (HeLa) | Potency (Hek293T) | Potency (JEG-3) | Potency (OV90) | Potency (PA-1) | Potency (SKOV3) | Potency (Tov-21-G) | Potency (Tov112D) | activity, negative = cell killing [1, 2] -7.9% | activity, negative = cell killing [1, 3] -0.425% | activity, negative = cell killing ([1]; at 46 µM (top of the series), tumour line A) -19%

COc1cc(CC#N)cc(OC)c1OC
inactive: Potency (MCC-13) | Potency (MCC-26) | Potency (MKL-1) | Potency (MKL-2) | Potency (UISO) | Potency (WaGa) | Potency (C33A) | Potency (CAOV3) | Potency (CASKI) | Potency (Es-2) | Potency (HeLa) | Potency (Hek293T) | Potency (JEG-3) | Potency (OV90) | Potency (PA-1) | Potency (SKOV3) | Potency (Tov-21-G) | Potency (Tov112D)
